Among the data in ChEMBL document CHEMBL1961873, “Compounds: GSK PKIS; Assays: Nanosyn kinase panel” (2012) are inhibition values, retold here.

Assay [1] addresses Dual specificity protein kinase CLK3 (Homo sapiens) (UniProt P49761). The following applies: at 1 µM.
Assay [2] concerns the target Dual specificity tyrosine-phosphorylation-regulated kinase 1A (Homo sapiens) (UniProt Q13627). Conditions: at 0.1 µM.
The target is the same in assay [3]. The following applies: at 1 µM.
For assay [4], the target named is Dual specificity tyrosine-phosphorylation-regulated kinase 1B (Homo sapiens) (UniProt Q9Y463). Conditions: at 0.1 µM.
Sequence of Dual specificity tyrosine-phosphorylation-regulated kinase 1B (Homo sapiens) (Q9Y463 whole entry, looked up): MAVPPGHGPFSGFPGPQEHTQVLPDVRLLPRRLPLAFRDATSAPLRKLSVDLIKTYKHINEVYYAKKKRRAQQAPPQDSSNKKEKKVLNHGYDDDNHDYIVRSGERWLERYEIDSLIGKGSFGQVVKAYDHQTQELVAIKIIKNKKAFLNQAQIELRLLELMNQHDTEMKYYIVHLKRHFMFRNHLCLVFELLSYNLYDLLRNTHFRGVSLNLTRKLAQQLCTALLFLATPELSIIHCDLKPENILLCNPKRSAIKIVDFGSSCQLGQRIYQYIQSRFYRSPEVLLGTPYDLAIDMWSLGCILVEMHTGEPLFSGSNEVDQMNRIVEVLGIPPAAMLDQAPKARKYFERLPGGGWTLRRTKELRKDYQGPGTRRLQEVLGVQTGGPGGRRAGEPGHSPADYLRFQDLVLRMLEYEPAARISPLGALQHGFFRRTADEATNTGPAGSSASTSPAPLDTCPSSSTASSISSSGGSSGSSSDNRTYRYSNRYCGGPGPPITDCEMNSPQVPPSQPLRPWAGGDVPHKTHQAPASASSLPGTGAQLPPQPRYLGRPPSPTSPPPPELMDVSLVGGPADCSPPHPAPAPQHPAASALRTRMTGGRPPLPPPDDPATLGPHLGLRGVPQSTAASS
The target is the same in assay [5]. The following applies: at 1 µM.
For assay [6], the target named is T1, Dual specificity tyrosine-phosphorylation-regulated kinase 2 (Homo sapiens) (UniProt Q92630).
T1 sequence (whole entry): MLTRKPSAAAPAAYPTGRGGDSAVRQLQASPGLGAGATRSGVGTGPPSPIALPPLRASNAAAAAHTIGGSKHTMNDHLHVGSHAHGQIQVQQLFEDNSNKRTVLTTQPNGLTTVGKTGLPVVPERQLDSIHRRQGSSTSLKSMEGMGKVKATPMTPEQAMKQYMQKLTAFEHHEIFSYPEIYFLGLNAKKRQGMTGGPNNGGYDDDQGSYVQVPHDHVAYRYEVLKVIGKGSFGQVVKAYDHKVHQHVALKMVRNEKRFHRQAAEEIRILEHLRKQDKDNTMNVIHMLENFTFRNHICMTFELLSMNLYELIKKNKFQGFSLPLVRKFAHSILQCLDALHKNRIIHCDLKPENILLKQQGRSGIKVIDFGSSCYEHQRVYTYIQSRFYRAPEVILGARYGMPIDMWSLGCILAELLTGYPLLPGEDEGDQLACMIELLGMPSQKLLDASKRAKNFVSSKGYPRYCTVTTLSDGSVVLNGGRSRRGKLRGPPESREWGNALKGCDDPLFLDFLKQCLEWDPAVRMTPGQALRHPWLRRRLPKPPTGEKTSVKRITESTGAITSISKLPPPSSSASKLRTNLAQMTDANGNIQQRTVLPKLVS
The following applies: at 0.1 µM.

Assay [7] has as its target T1, Dual specificity tyrosine-phosphorylation-regulated kinase 2 (Homo sapiens). The following applies: at 1 µM.
The target in assay [8] is Glycogen synthase kinase-3 alpha (Homo sapiens) (UniProt P49840). The following applies: at 0.1 µM.
Sequence of Glycogen synthase kinase-3 alpha (Homo sapiens) (P49840 2-483 limits assumed): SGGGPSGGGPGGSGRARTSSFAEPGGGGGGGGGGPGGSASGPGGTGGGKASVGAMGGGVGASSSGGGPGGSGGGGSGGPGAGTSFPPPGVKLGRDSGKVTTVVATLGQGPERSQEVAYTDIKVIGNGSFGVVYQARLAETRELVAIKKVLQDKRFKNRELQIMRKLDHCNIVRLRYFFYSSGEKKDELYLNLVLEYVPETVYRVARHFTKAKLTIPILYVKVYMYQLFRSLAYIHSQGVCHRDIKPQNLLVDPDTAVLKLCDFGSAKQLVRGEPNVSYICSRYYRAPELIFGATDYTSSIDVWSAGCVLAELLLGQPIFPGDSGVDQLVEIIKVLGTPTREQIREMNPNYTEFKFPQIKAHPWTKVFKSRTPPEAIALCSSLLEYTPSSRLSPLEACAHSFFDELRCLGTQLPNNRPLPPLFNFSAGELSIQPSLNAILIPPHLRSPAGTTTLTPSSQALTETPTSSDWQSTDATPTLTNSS
For assay [9] the target is unchanged. Conditions: at 1 µM.
Assay [10] addresses Glycogen synthase kinase-3 beta (Homo sapiens) (UniProt P49841). The following applies: at 0.1 µM.

Sequence of Glycogen synthase kinase-3 beta (Homo sapiens) (P49841 whole entry, looked up): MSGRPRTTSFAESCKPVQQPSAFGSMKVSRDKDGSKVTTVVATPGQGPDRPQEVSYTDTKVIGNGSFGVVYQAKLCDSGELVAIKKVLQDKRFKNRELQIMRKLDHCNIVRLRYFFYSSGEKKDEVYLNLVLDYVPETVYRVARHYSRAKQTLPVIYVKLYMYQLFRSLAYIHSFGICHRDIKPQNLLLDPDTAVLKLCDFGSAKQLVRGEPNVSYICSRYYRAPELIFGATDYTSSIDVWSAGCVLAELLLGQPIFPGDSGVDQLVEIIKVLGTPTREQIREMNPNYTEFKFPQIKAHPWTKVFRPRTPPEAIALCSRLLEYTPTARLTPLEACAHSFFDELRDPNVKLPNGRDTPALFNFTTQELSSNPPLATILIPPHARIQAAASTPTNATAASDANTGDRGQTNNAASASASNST
Sequence of Dual specificity protein kinase CLK3 (Homo sapiens) (P49761 whole entry, looked up): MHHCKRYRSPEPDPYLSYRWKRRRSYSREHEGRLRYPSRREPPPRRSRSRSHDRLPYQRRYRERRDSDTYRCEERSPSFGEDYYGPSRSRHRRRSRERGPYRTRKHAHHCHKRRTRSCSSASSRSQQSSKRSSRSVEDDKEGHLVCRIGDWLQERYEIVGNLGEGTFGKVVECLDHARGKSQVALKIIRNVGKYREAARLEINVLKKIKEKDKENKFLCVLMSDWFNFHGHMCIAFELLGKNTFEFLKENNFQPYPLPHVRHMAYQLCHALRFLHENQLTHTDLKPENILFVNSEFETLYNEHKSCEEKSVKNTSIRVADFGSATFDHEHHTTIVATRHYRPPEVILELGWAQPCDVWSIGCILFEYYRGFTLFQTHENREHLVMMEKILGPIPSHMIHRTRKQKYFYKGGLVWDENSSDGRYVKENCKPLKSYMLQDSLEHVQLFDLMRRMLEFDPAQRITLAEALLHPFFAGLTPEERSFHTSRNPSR

By inhibition is commonly meant the relative decrease from the control value, in per cent. `CCCN1CCCC(c2ccc(Nc3nc(Nc4cc(F)ccc4C(N)=O)c4cc[nH]c4n3)c(OC)c2)C1` (stereo not given): the inhibition came to 22.3% in [1]; 67.5% in [2]; 82.7% in assay [3]; 72% in assay [4]; 82.4% in assay [5]; 36.3% in assay [6]. Besides, the inhibition in assay [7] is 82.3%; in [8], 1.49%; in [9] it was 2.99%; in [10] it was 0.7%.
As to `Cc1ccc(C(=O)NC2CC2)cc1-c1ccc2[nH]ncc2c1`, the inhibition in assay [1] is 0.04%; in assay [2], -1.4%; in [3] it was 2.6%; in [4] it was 1.19%; in [5], 3.29%; in assay [6] it was -3.32%. Also, the inhibition in assay [7] was -3.69%; in [8], -1.07%; in [9], 1.83%; in [10], -0.96%.
`Cc1cc(Cl)cc2c1NC(=O)C2=NNc1ccc(S(N)(=O)=O)cc1`: the inhibition was 0.83% in assay [1]; 1.45% in assay [2]; 2.28% in [3]; -0.62% in [4]; 1.24% in [5]; 0.8% in assay [6]. Further, the inhibition in assay [7] amounted to 2.04%; in assay [8] it was 2.99%; in assay [9] it was 6.57%; in assay [10], 1.19%.
As to `Cc1ccc(Nc2ccnc(Nc3cccc(C(N)=O)c3)n2)cc1O`, the inhibition in assay [1] was 3.09%; in [2], 2.45%; in [3] it was 26.5%; in [4], -1.03%; in assay [5], 11.8%; in assay [6] it was 2.25%. The inhibition in assay [7] stood at 7.18%; in [8], 0.67%; in [9] it was 14.9%; in assay [10], 0.74%.
On to `CCS(=O)(=O)c1ccc(OC)c(Nc2nccc(N(C)c3ccc4c(C)n[nH]c4c3)n2)c1`, for which the inhibition is 2.41% in assay [1]; 2.89% in assay [2]; 3.45% in assay [3]; -0.67% in assay [4]; -0.22% in assay [5]; 2.84% in assay [6]. Also, the inhibition was found to be 2.34% in [7], 2.43% in assay [8], 3.41% in assay [9] and 1.45% in [10].
Consider `C[C@@H](Oc1cc(-n2cnc3ccc(OCC4CCN(C)CC4)cc32)sc1C(N)=O)c1ccccc1C(F)(F)F`, for which the inhibition in assay [1] is 3.73%; in [2] it was -2.42%; in assay [3], 2.47%; in assay [4] it was 0.26%; in assay [5], 2.2%; in assay [6], -2.57%. Further, the inhibition is -2.94% in assay [7], -0.56% in assay [8], 2.65% in assay [9] and -0.31% in assay [10].
For `NS(=O)(=O)c1ccc(-c2cc3ccncc3cc2OCc2ccccc2)cc1`, the inhibition was 3.69% in [1]; 1.26% in [2]; 4.84% in assay [3]; 0.97% in [4]; 2.12% in assay [5]; 2.46% in [6]. In addition, the inhibition in assay [7] was 3.11%; in assay [8], 2.45%; in [9], 4.95%; in assay [10], 2.08%.
For `Cc1cc(O)cc(C)c1/C=C/c1cncc(C(=O)N(C)C)c1`, the inhibition in assay [1] worked out at 1.59%; in [2], 1.64%; in assay [3] it was 3.33%; in assay [4], 1.15%; in assay [5], 2%; in assay [6] it was 2.94%. The inhibition is 3.72% in assay [7], 6.93% in [8], 10.2% in [9] and 6.11% in assay [10].
With `NC(=O)c1cccc(Nc2nccc(Nc3cccc(F)c3)n2)c1`, the inhibition was 2.19% in [1]; 0.47% in assay [2]; 0.26% in [3]; 0.64% in assay [4]; -0.2% in assay [5]; 1.36% in assay [6]. Also, the inhibition in assay [7] stood at 1.82%; in [8], 3.82%; in assay [9], 21%; in [10], 2.25%.
`N#Cc1cccc(Nc2nccc(-c3cnn4ncccc34)n2)c1`: the inhibition worked out at 78.4% in assay [1]; 81.7% in [2]; 86.4% in assay [3]; 81.3% in [4]; 86.5% in [5]; 20.3% in [6]. Also, the inhibition is 71.5% in assay [7], 85.3% in assay [8], 89.5% in assay [9] and 84.1% in assay [10].
As for `CN1CCN(C(=O)c2ccc(NC(=O)Nc3ccc(N(C)c4ccnc(Nc5ccc(CS(C)(=O)=O)cc5)n4)cc3)cc2)CC1`, the inhibition is -0.46% in assay [1]; -0.03% in assay [2]; -2.1% in assay [3]; 0.37% in assay [4]; -2.01% in assay [5]; 2.14% in assay [6]. Further, the inhibition in [7] was determined as 4.06%; in [8], 2.9%; in assay [9], 4.98%; in assay [10], 1.98%.
Regarding `CS(=O)(=O)CCNCc1nc(-c2ccc3ncnc(Nc4ccc(OCc5cccc(C(F)(F)F)c5)cc4)c3c2)cs1`, the inhibition was -1.22% in [1]; -1.28% in [2]; -1.8% in assay [3]; 0.58% in [4]; 2.3% in assay [5]; 1.36% in assay [6]. Also, the inhibition turned out to be 1.03% in assay [7], 6.47% in [8], 4.93% in [9] and 5.25% in [10].
As to `Nc1nccc(C#Cc2cncnc2Nc2ccc(OCc3cccc(F)c3)c(Cl)c2)n1`, the inhibition in assay [1] turned out to be 3.1%; in assay [2], 3.44%; in assay [3] it was 10.8%; in assay [4], 1.71%; in [5], 4.87%; in assay [6] it was 3.08%. The inhibition in assay [7] amounted to 4.89%; in assay [8], 4.01%; in [9], 14.3%; in [10] it was 2.94%.
For the compound `O=C1Nc2ccccc2/C1=C/Nc1ccc2[nH]c(=O)[nH]c2c1`, the inhibition worked out at 4.44% in assay [1]; 6.01% in assay [2]; 23.3% in [3]; 2.68% in [4]; 16.1% in [5]; 4.31% in assay [6]. The inhibition in [7] was 11.1%; in assay [8], 3.7%; in [9], 14.4%; in assay [10], 2.99%.
In the case of `Cc1ccc(NC(=O)CC2CC2)cc1-c1ccc(C(=O)NCC2CC2)cc1`, the inhibition in assay [1] is 1.83%; in assay [2], 0.93%; in assay [3], 3.49%; in assay [4], 0.61%; in [5], 1.49%; in [6], 2.06%. The inhibition amounted to 2.68% in assay [7], 2.32% in assay [8], 2.3% in assay [9] and 1.75% in [10].
In the case of `COc1ccc2ncnc(Nc3ccc(OCc4ccccc4)cc3)c2c1`, the inhibition in assay [1] was 1.64%; in assay [2] it was 1.05%; in assay [3], 3.73%; in assay [4] it was -0.87%; in [5] it was 1.35%; in assay [6], 1.27%. In addition, the inhibition in assay [7] is 2.65%; in assay [8], 1.55%; in assay [9], 4.44%; in assay [10], 1.06%.
In the case of `Cc1ccc2c(-c3ccnc(Nc4ccc5c(c4)OCCO5)n3)c(-c3ccc(C(F)(F)F)cc3)nn2n1`, the inhibition in assay [1] is 0.07%; in assay [2], 0.1%; in assay [3], 2%; in assay [4] it was -0.58%; in assay [5], 1.39%; in assay [6] it was -0.27%. The inhibition was -1.15% in [7], 5.44% in assay [8], 10.5% in assay [9] and 4.65% in assay [10].
